# In PubChem BioAssay:
# The source made the active and inactive calls. Unless noted, no stated cut-off is given here; in the data, active means inhibition above about 80%; inactive means the rest.
# What was measured:
# [1] = LFS_MB_P medulloblastoma growth inhibition, cell-based, chromothripsis tumors, cisplatin or BGB combos (AID 1671449); details: LFS_MB_P medulloblastoma cells;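 further: cells exposed for 96 hours; 0% = vehicle DMSO and 100% = killing by high DMSO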
# [2] = HDN33 neuroblastoma growth inhibition, cell-based, chromothripsis tumors, cisplatin or BGB combos (AID 1671450); details: HDN33 neuroblastoma cells, stronger effect = higher value;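 further: cells exposed to compound for four days; 0% = vehicle DMSO and 100% = cell killing by high DMSO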
# [3] = ICB984 medulloblastoma cell growth inhibition, synergistic combos for chromothripsis tumors, cisplatin or BGB combos (AID 1671451; call rule not given here;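 further: cells exposed for 96 hours before readout; 0% = vehicle DMSO and 100% = killing by high DMSO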); details: ICB984 medulloblastoma cells, drug combinations, stronger effect = higher value
# [4] = LFS_MB_1R medulloblastoma cell growth inhibition, synergistic combos for chromothripsis tumors, cisplatin or BGB combos (AID 1671452); details: LFS_MB_1R medulloblastoma cells, stronger effect = higher value;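 further: cells exposed for 96 hours before readout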
# [5] = HTB85 osteosarcoma cell growth inhibition, synergistic combos for chromothripsis tumors, BGB or cisplatin IC20 combos (AID 1671453); details: HTB85 osteosarcoma cells, drug combinations, stronger effect = higher value;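 further: cells exposed for 96 hours before readout; 0% = vehicle DMSO and 100% = high DMSO killing control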
# [6] = CRL2098 osteosarcoma cell growth inhibition, synergistic combos for chromothripsis tumors, BGB or cisplatin IC20 combos (AID 1671454); details: CRL2098 osteosarcoma cells, drug combinations, stronger effect = higher value;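 further: cells exposed for 96 h before readout; 0% = vehicle DMSO and 100% = killing by high DMSO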
# [7] = HD-MB03 medulloblastoma cell growth inhibition, synergistic combos for chromothripsis tumors, BGB or cisplatin IC20 combos (AID 1671455; in the data active means inhibition above about 83%;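 further: 0% = vehicle DMSO and 100% = high DMSO as cytotoxic control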); details: HD-MB03 medulloblastoma cells, stronger effect = higher value
# [8] = UWB1.289 ovarian carcinoma cell growth inhibition, synergistic combos for chromothripsis tumors, BGB or cisplatin combos (AID 1671456); details: UWB1.289 ovarian carcinoma cells, stronger effect = higher value;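 further: cells exposed to compound for four days; 0% = vehicle DMSO and 100% = killing by high DMSO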
# [9] = LFS_MB_2R medulloblastoma cell growth inhibition, synergistic combos for chromothripsis tumors, cisplatin combos (AID 1671457); details: LFS_MB_2R medulloblastoma cells, stronger effect = higher value;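 further: cells exposed to compound for four days before readout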
# [10] = MDA-MB-436 breast carcinoma cell growth inhibition, synergistic combos for chromothripsis tumors, BGB or cisplatin combos (AID 1671458; call rule not given here;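 further: cells exposed for 96 hours; 0% = vehicle DMSO and 100% = killing by high DMSO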); details: MDA-MB-436 breast carcinoma growth inhibition, drug combinations, stronger effect = higher value
# [11] = UWB1.289_BRCA1 ovarian cancer growth, cell-based, BGB or cisplatin combinations (AID 1671459); details: UWB1.289 BRCA1 ovarian carcinoma, drug combinations, stronger effect = higher value
# [12] = human astrocyte viability loss, single and combined drugs, cytotoxicity control for chromothriptic childhood tumor combination screen, cell-based, BGB or cisplatin IC20 combos (AID 1671460); details: Human astrocytes, drug combinations, stronger effect = higher value;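 further: cells exposed to compounds for 96 hours before viability readout; 0% = vehicle and 100% = killing control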
# [13] = growth inhibition of BT084 medulloblastoma cells, cell-based, ICGC_MB145, cisplatin and BGB IC40 combos (AID 1671461); details: drug combinations, stronger effect = higher value;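 further: cells exposed to drugs for 96 hours; 0% = vehicle DMSO and 100% = high DMSO full killing control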
# [14] = growth inhibition of RCMB18 medulloblastoma cells, cell-based, cisplatin and BGB IC40 combos (AID 1671462); details: stronger effect = higher value;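 further: cells exposed to compound for four days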
# [15] = growth inhibition of CRL1545 osteosarcoma cells, cell-based, cisplatin and BGB IC20 combos (AID 1671464); details: stronger effect = higher value;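 further: cells exposed to compound for 96 hours before readout; 0% = vehicle DMSO and 100% = high DMSO killing control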
# [16] = measured here: combination with BGB IC40, at 0.05 µM
# [17] = measured here: with BGB IC20 combination, at 0.5 µM
# [18] = measured here: with cisplatin IC20 combination, at 0.5 µM
# [19] = measured here: combination with cisplatin, at 0.5 µM
# [20] = measured here: combination with cisplatin, at 5 µM
smiles,measurement,setting,value
CC(C)(O)[C@H]1CC[C@@](C)(C2[C@@H](O)C[C@@]3(C)[C@@H]4C[C@H](O)C5C(C)(C)[C@@H](O)CCC56CC46CC[C@]23C)O1 (stereo partly drawn),inhibition,"[1]; at 0.5 µM, stronger effect = higher value",-20.9% (inactive)
same,inhibition,"[1]; measured here: combination with BGB IC20, at 0.005 µM",-17.4%
same,inhibition,"[1]; measured here: combination with BGB IC40, at 0.005 µM",78.4%
same,inhibition,[1]; [16],-19.9%
same,inhibition,"[1]; measured here: combination with cisplatin, at 0.5 µM, stronger effect = higher value",-28%
same,inhibition,"[1]; measured here: combination with cisplatin, at 5 µM, stronger effect = higher value",-7.56%
same,inhibition,"[2]; BGB combo, at 5 µM",-24.9%
same,inhibition,[2]; at 0.5 µM,2.8% (inactive)
same,inhibition,"[2]; cisplatin combo, at 5 µM",-13.8%
same,inhibition,[2]; [17],-6.04%
same,inhibition,[2]; [18],14.5%
same,inhibition,"[2]; single agent, at 5 µM",-12.8%
same,inhibition,"[3]; BGB IC20 combo, at 0.005 µM",-5.6%
same,inhibition,"[3]; BGB IC40 combo, at 0.005 µM",-12.2%
same,inhibition,"[3]; BGB IC40 combo, at 0.05 µM",-16.5%
same,inhibition,[3]; at 0.5 µM,-16.2% (inactive)
same,inhibition,"[3]; cisplatin combo, at 0.05 µM",-22.4%
same,inhibition,"[3]; cisplatin combo, at 0.5 µM",-30.1%
same,inhibition,"[3]; cisplatin combo, at 5 µM",-15.7%
same,inhibition,"[3]; measured here: 5 uM single agent, at 5 µM",-12.4%
same,inhibition,[4]; at 0.5 µM,-15.4% (inactive)
same,inhibition,[4]; [16],-5.25%
same,inhibition,[4]; [19],-36.6%
same,inhibition,[4]; [20],-6.73%
same,inhibition,[5]; at 0.5 µM,-5.42% (inactive)
same,inhibition,"[5]; measured here: with BGB IC20, at 0.5 µM",4.96%
same,inhibition,"[5]; measured here: with BGB IC20, at 5 µM",-8.72%
same,inhibition,"[5]; measured here: with cisplatin IC20, at 0.5 µM",-17.2%
same,inhibition,"[5]; measured here: with cisplatin IC20, at 5 µM",-11.8%
same,inhibition,"[5]; single agent, at 5 µM",5.09%
same,inhibition,[6]; at 0.5 µM,-14.8% (inactive)
same,inhibition,"[6]; measured here: combination with BGB at IC20, at 0.5 µM",-24.4%
same,inhibition,"[6]; measured here: combination with cisplatin at IC20, at 0.5 µM",-18.8%
same,inhibition,[7]; at 0.5 µM,-9.5% (inactive)
same,inhibition,"[7]; measured here: combo with BGB at IC20, at 0.5 µM",-9.93%
same,inhibition,"[7]; measured here: combo with cisplatin at IC20, at 0.5 µM",-11.4%
same,inhibition,[8]; at 0.5 µM,0.78% (inactive)
same,inhibition,"[8]; measured here: inhibition with BGB combination, at 0.05 µM",-14.1%
same,inhibition,"[8]; measured here: inhibition with cisplatin combination, at 0.05 µM",-5.37%
same,inhibition,[9]; at 0.5 µM,-6.35% (inactive)
same,inhibition,[9]; [19],-24.6%
same,inhibition,[9]; [20],-28.9%
same,inhibition,[10]; at 0.5 µM,-12% (inactive)
same,inhibition,"[10]; measured here: BGB combination, at 0.5 µM",-4.92%
same,inhibition,"[10]; measured here: BGB combination, at 5 µM",-19.3%
same,inhibition,"[10]; measured here: cisplatin combination, at 0.5 µM",-27.4%
same,inhibition,"[10]; measured here: cisplatin combination, at 5 µM",-20.3%
same,inhibition,"[11]; BGB combination, concentration series, at 5 µM",9.93%
same,inhibition,[11]; at 0.5 µM,-4.21% (inactive)
same,inhibition,"[11]; cisplatin combination, concentration series, at 5 µM",7.75%
same,inhibition,[12]; at 0.5 µM,0.26% (inactive)
same,inhibition,"[12]; measured here: combo with BGB IC20, at 0.5 µM",10.1%
same,inhibition,"[12]; measured here: combo with cisplatin IC20, at 0.5 µM",-8.09%
same,inhibition,[13]; at 0.5 µM,-8.31% (inactive)
same,inhibition,"[13]; cisplatin combination, at 0.5 µM",-3.58%
same,inhibition,"[13]; cisplatin combination, at 5 µM",-121%
same,inhibition,"[13]; measured here: BGB IC40 combination 0.05 uM, at 0.05 µM",-25.1%
same,inhibition,"[13]; single agent, at 5 µM",-6.41%
same,inhibition,[14]; at 0.5 µM,-30.6% (inactive)
same,inhibition,"[14]; cisplatin combo, at 5 µM",-6.31%
same,inhibition,"[14]; measured here: BGB IC40 combination, at 0.05 µM",-14.5%
same,inhibition,[14]; [19],-79%
same,inhibition,"[14]; single agent, at 5 µM",-0.285%
same,inhibition,[15]; at 0.5 µM,8.92% (inactive)
same,inhibition,[15]; [17],-5.47%
same,inhibition,[15]; [18],14.8%
same,inhibition,"[15]; single agent, at 0.05 µM",-11.3%
same,inhibition,"[15]; single agent, at 5 µM",-13%
